In PubChem BioAssay AID1546 (The Scripps Research Institute Molecular Screening Center, 2009):
Some of the results follow. The source made the active and inactive calls. No stated cut-off is given here; in the data, active means activation above about 45%; inactive means the rest.

Molecular target: Neuropeptide Y receptor type 1 (Homo sapiens) (UniProt P25929)
Experiment: NPY-Y1 potentiators or agonists, confirmation, cell-based (AID 1546);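 further: cells challenged with NPY at its EC10 plus isoproterenol stimulus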
Conditions: cell-based NPY-Y1 potentiator/agonist assay; at 3.6 µM; stronger effect = higher value

Neuropeptide Y receptor type 1 (Homo sapiens), sequence (P25929 whole entry, looked up): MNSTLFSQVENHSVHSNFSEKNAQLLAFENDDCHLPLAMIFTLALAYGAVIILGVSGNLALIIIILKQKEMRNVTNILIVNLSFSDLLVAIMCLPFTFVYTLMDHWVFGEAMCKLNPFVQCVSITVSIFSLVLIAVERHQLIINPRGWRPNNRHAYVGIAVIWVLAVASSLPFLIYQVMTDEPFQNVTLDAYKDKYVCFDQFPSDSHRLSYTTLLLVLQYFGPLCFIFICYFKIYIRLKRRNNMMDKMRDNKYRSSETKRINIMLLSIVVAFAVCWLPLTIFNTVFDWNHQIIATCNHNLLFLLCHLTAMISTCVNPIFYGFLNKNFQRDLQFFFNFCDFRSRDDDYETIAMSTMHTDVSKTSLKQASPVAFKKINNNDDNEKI

SMILES	activation
Cc1nn(Cc2ccccc2Cl)c(Cl)c1C(=O)OC(C(=O)NC(N)=O)C(C)C (configuration not stated)	43.3% (inactive)
CSC1=NP(=S)(SC)N(C)c2nc3n(c21)CCC3 (configuration not stated)	13.8% (inactive)
